Compounds with a hit are over-represented: about 7.9% of the library has one in this group of screens.
Lassa entry inh: qHTS for Inhibitors of binding or entry into cells for Lassa Virus; Lassa virus pseudotype entry inhibition, cell reporter; Potency, µM (highest dose often 37.9 µM), without a hit: top-dose activity change, negative = inhibition, most hits filed as inhibitors; 1.2% of 300,000 active; AID 540256, 2011; calls by dose curve; tested in HEK293 cells; also: potency is read from the fitted curve at half-maximal effect; nearly all actives have a fitted effect of over 50% in size
FMDV antiviral: High Throughput Screening for Foot and Mouth Disease Virus Antivirals; FMDV antiviral cell-based qHTS; Potency, µM (titrated, usually from 57.9 µM), without a hit: top-dose activity change, negative = inhibition, hits mostly inhibitors; 1.2% of 410,000 active; calls by dose curve; tested in HEK293T cells; also: read-out not given here; potency is read from the fitted curve at half-maximal effect; nearly all actives have a fitted effect of over 45% in size
HCV inh: qHTS Assay for Inhibitors of Hepatitis C Virus (HCV). 3.4% of 340,000 active. Huh7.5.1 HCVcc-Cre infection, luciferase reporter, 44 h. Potency, µM (series often up to 41.8 µM), inactives show top-dose activity change, negative = inhibition, usual class: inhibitors; active = well fitted inhibition curve with a large enough effect; inconclusive = small, poorly fitted or top-dose-only effect, or another doubt; inactive = no such curve, though single readings can be large or run the other way; also: potency is read from the fitted curve at half-maximal effect
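Compounds are dispensed onto cells plated 4 h earlier at 1,000 per well, with HCVcc-Cre virus (about 0.5 moi) added next. Following 44 h of culture, luminescent signal is measured for 15 sec after 15 min with substrate at room temperature.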
Marburg entry inh: qHTS for inhibitors of binding or entry into cells for Marburg Virus; 1.8% of 300,000 active; Marburg virus pseudotyped entry inhibition, cell reporter; Potency, µM (titrated, usually from 37.8 µM), without a hit: top-dose activity change, negative = inhibition, actives largely listed as inhibitors; calls by dose curve; tested in HEK293 cells; also: potency is read from the fitted curve at half-maximal effect
HCMV inh: qHTS Assay for inhibitors of the human cytomegalovirus (HCMV); activity change, negative = inhibition, % at 57.5 µM; AID 1259415, 2018; 4.5% of 410,000 active; HFF cells, HCMV-luciferase reporter, 72 h; stronger effect = lower value; in the data active = activity change below about -60%; inconclusive = no clear call, values can overlap the other calls; inactive = above about -39%
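After 16 h attachment at 37C, HFF cells received test compound and HCMV-luciferase (1 PFU/cell); reporter luminescence read 72 h later, data normalized against buffer-only and known inhibitor Salinomycin.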
* marks the source's active call; other numbers are inactive results; u = inconclusive; x = no result shown; ! = a repeat was not active; [ ] = another dose, or the depositor's remark. % is scaled to controls: 0 for no effect and ±100 for the full control effect.

SMILES | Lassa entry inh | FMDV antiviral | HCV inh | Marburg entry inh | HCMV inh
COc1cccc(C2(CC(=O)N3CCCOc4c(cccc4OC)C3)CC(=O)N(C)C2=O)c1 (configuration not stated) | x | 1% | x | x | x
Cc1ccc(C(C)C)cc1OCC(=O)NNC(=O)Nc1ccccc1 | -11%[46.1 µM] | 7% | -16% | -13%[46.1 µM] | -38
COc1ccc(NC(=O)CC2C(=O)N(c3ccc(OC)cc3)C(=O)N2CCC2=CCCCC2)cc1 (configuration not stated) | 0%[46.1 µM] | -8% | x | -7%[46.1 µM] | -7
COc1ccccc1-c1sc2cc3c(cc2c1C#Cc1cncn1C)OCO3 | x | u | 0.89µM* | x | 25
O=C(COc1ccc2cc(Br)ccc2c1Br)N1CCOCC1 | u | 18% | -9% | u | -22
CC1C(=O)N(Cc2cn(CCC3OCCCO3)nn2)CCS(=O)(=O)N1Cc1ccc(-c2ccccc2)cc1 (configuration not stated) | x | -3% | x | x | 3
CCOC(=O)c1ccc(N2CCN(c3ccccc3F)CC2)c(NC(=O)Nc2ccc(Cl)c(Cl)c2)c1 | u | 25µM* | x | x | -23
CC1=NN(/C(=N\c2nnc(C)s2)Nc2ccc(C(C)(C)C)cc2)[C@H](c2ccc(C)cc2)S1 | -18% | -17% | -5% | 8.2µM* | 26
CCN(CC)S(=O)(=O)c1cccc(C(=O)Nc2cccnc2)c1 | 1% | -15% | 13% | -20% | -19
CCOc1ccccc1NC(=O)COc1coc(CN2CCc3ccccc32)cc1=O | -29% | -2% | 7.9µM* | u | 5
CCN(CC)C1=N/C(=C\c2ccc(OC)cc2)C(=O)N1c1ccccc1 | 0.89µM* | u | u | u | -74*
CCCOc1cccc(C(=O)Nc2ccc(-c3nc4ccccc4o3)cc2)c1 | -17%[46.1 µM] | -7% | x | x | -1
CCCCCCCCNC(C)C(O)c1ccc(SC(C)C)cc1 (configuration not stated) | u | u | -4%[8.37 µM] | -9% | -82*
CCN(CC(O)Cn1c2ccccc2c2ccccc21)S(=O)(=O)c1ccc(F)cc1 (configuration not stated) | -3% | 28µM* | u | u | 11
COC(=O)C1=C(C)N(Cc2ccccc2)C(=O)NC1CCc1ccccc1 (configuration not stated) | x | x | x | 23%[14.2 µM] | x
Cc1ccc(-n2cc(-c3ccccc3)c3c(=O)[nH]cnc32)cc1 | 15µM* | 7% | 10% | -28% | -5
Cc1ccc(NC(=O)c2ccccc2OCC(=O)c2ccccc2)cc1 | -1% | -6% | u | -14% | -7
CN1N=C(N)c2cn(C3OC(COP(=O)(O)O)C(O)C3O)c3ncnc1c23 (configuration not stated) | -28% | -13% | u | u | -70*
COc1ccc(-c2sc3ccc(N4CCOCC4)cc3c2C#CCCO)cc1 | x | u | 4µM* | x | 37
COc1cc(-c2ccc3sc(-c4ccsc4)c(C#CCO)c3c2)cc(OC)c1OC | x | -27% | 3.2µM* | x | -23
O=c1c2cccnc2n(Cc2ccccc2F)c(=O)n1Cc1ccc(F)cc1 | x | -19% | x | -7%[46.1 µM] | 0
Nc1cc(=O)[nH]c(SCC(=O)Nc2ccccc2Sc2ccc(Cl)cc2)n1 | u | u | u | 1%[46.1 µM] | -34
COc1ccc([C@H]2CC(=O)C=C(c3cc(F)ccc3F)C2)cc1OC | x | 32µM* | 11µM* | x | -3
CN1CCN(CCCN2c3ccccc3Sc3ccc(C(F)(F)F)cc32)CC1 | 13µM* | u | 14µM*! | 6.5µM* | -79*!
COc1ccc([C@H]2C[C@H](O)C[C@@H](CCn3cc(-c4ccccc4)nn3)O2)cc1 | x | -19% | x | x | -20
SMILES | Lassa entry inh | FMDV antiviral | HCV inh | Marburg entry inh | HCMV inh
O=C(C1CCC(CNS(=O)(=O)c2cccc3cccnc23)CC1)N1CCc2ccccc21 (configuration not stated) | x | u | u | x | -61*
O=C(/C=C/c1ccco1)NCCc1ccc(F)cc1 | 19%[46.1 µM] | 22% | -20% | 18%[46.1 µM] | -78*
O=C(CN1C(=O)CCn2nc(-c3ccccc3)cc21)NCc1ccc(F)cc1 | 13%[46.1 µM] | -7% | x | x | 0
CCCn1nc(C(=O)Nc2nc(-c3ccccn3)cs2)c2ccccc2c1=O | x | u | 5µM* | x | 28
COn1c(C)c(C)c2c3nonc3ccc21 | 18% | -3% | u | u | -65*
OCCNc1nc(Nc2ccccc2)nc2ccccc12 | -22% | -22% | u | u | 4
O=C(CSc1ncn[nH]1)Nc1ccc([N+](=O)[O-])cc1Br | u | -3% | -22% | u | -65*
COC(=O)[C@]1(CC=Cc2ccccc2)C=C[C@@H](C)[C@H](c2ccccc2Br)N1C(=O)C(F)(F)F | x | x | x | 13%[14.2 µM] | x
CCN(CC)C(=O)CSc1nnc(SC(C)C(=O)NC2CC2)s1 (configuration not stated) | -5% | -8% | u | -22% | -6
CCN(CC)CC(O)Cn1c2ccccc2c2ccccc21 (configuration not stated) | u | -26% | u | 13µM* | u
COCCn1c(SCC(=O)c2c(-c3ccccc3)n(C)c3ccccc23)nnc1-c1ccncc1 | -5% | -9% | u | u | -36
CCOc1ccc(N2C(=O)/C(=C/c3cccs3)N(CC(=O)OC)C2=S)cc1 | -8% | -8% | 4% | u | 18
Cc1ccc(CSc2nc3ccccc3cc2C=O)cc1 | u | u | u | u | -97*
Cc1cc2c(c(/C=C/C(=O)c3ccccc3)c1)OC1(C=C2)Oc2ccccc2C(=O)N1C (configuration not stated) | u | 25µM* | 13µM* | u | -13
CN(C)C(=O)CCc1ccc2c3c([nH]c2c1)[C@]1(CCC2CCCC2)[C@@H](C(=O)N2CCOCC2)C[C@H](CC(=O)NCC24CC5CC(CC(C5)C2)C4)C(=O)N1CC3 | x | u | -2% | x | -14
C[C@H]1CC[C@@]2(C)[C@@H](CC[C@@H]3[C@@H]2CC[C@]2(C)[C@@H](O)CC[C@@H]32)C1 | x | -18% | 14% | x | -100*
COc1ccc(-n2c(CNC(=O)c3cccc(OC)c3OC)nnc2SC)cc1 | x | -5% | x | x | x
